# Assay results taken from PubChem BioAssay (NCI).
# This is part of a sample that, as a whole, favours compounds with a hit. Of some 83,000 tested, about 20% had one in any assay.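 Values shown are percent growth following 48 h exposure of cells in 96-well plates to a single concentration of compound; below 10 was considered active.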 Values without a mark were called inactive. Active and inactive are the calls of the source.
# Test system: HL-60(TB) leukemia
# Test: NCI-60 one-dose screen, 48 h (100 = growth as untreated, 0 = no growth, -100 = all killed)
# Settings: 10 µM unless noted
row,SMILES,growth
1,Oc1c(I)cc(I)cc1CNCCCN(Cc1ccccn1)Cc1ccccn1,-27.1% (active)
2,COc1cc2nc(Nc3ccc(F)cc3)nc(N)c2cc1OC,79.4%
3,COc1cc(C(=O)C(=O)c2cc(OC)c(O)c(OC)c2)cc(OC)c1O,99.7%
4,COc1ccccc1N1CCCCC1,101%
5,Cn1ccnc1C(=O)/C=C/c1ccc(C(=O)Nc2ccc(F)cc2)cc1,-6.9% (active)
6,Cc1ccc(C(=O)c2ccc(CC(=O)N=Nc3c(O)[nH]c4ccc(OC(F)(F)F)cc34)n2C)cc1,94.6%
7,C/C(CCC(=O)O)=N/Nc1ccc([N+](=O)[O-])cc1,31.9%
8,CCCS(=O)(=O)Nc1ccc(F)c(C(=O)c2c[nH]c3ncc(-c4ccc(Cl)cc4)cc23)c1F,30.7%
9,Cc1cc(CO)c(O)c(CO)c1,80.5%
10,COc1cc(/C=C2\CCCC3=C2NC(N)=NC3c2cc(OC)c(OC)c(OC)c2)cc(OC)c1OC (stereo not given),-7.5% (active)
11,CC(C)CC1NC(C)(C)CO1 (stereo not given),133%
12,N#CC1=C(N)Oc2c(sc3c(F)cccc23)C1c1ccc(Cl)cc1 (stereo not given),-6.14% (active)
13,CN(C)Cc1cn(-c2ncc(-c3ccc(C(F)(F)F)cc3)c(NC3CCCCCC3)n2)nn1,83.3%
14,CCN(CC)CC#CCOC(=O)[C@]1(C)CCC[C@]2(C)[C@H]3C[C@H]4C(C(C)C)=C[C@]3(CC[C@H]21)[C@@H]1C(=O)CCC(=O)[C@@H]14,-36.3% (active)
15,COc1cc2oc(-c3ccc(NC(=O)c4ccccc4)cc3)cc(=O)c2c(OC)c1OC,100%
16,O=C(CI)OCC(COC(=O)CI)OC(=O)CI,53.3%
17,COc1ccc(Cn2cnc3cc(C(=O)Nc4cccc5ccccc45)ccc32)c(OC)c1,-33.3% [30 µM] (active)
18,CN(c1ccccc1)c1ncnc2c1ncn2C,105%
19,COc1ccc2c(c1)CCc1c-2n[nH]c1-c1[nH]nc2c1CCc1cc(OC)ccc1-2,23.4%
20,CCOc1ccc(/C=C/C(=O)c2ccccc2)cc1,70.3%

row,SMILES,growth
1,Cc1c(C(=O)NCCC(=O)NO)sc2ncnc(Nc3ccc(NC(=O)Nc4cccc(C(F)(F)F)c4)cc3)c12,105%
2,CC(C)(CCN=C(N)Nc1ccccn1)c1ccc(C(F)(F)F)cc1,-52.7% (active)
3,CCN(CC)CCC(CNc1ccnc2cc(Cl)ccc12)c1ccc(Cl)cc1 (stereo not given),-53.9% (active)
4,CCN(CCO)CC(=O)c1cc(Cl)cc(Cl)c1Cl,106%
5,CN1CCN(Cc2ccc(NC(=O)c3ccc(C#Cc4c(N)ncc5ccc(F)cc45)cc3)cc2C(F)(F)F)CC1,-10.7% (active)
6,COc1ccc(-c2ccc(-c3ccc(C(=N)N)cc3)s2)cc1Cl,-48.8% (active)
7,CCC(CCC(C)C1CCC2C3CC=C4CC(O)CCC4(C)C3CCC12C)C(C)C (stereo not given) (tested in a mixture with another compound),82.5%
8,COC(=O)[C@@H](Cc1c[nH]c2ccccc12)NC(=O)[C@H](Cc1ccccc1)NCc1ccncc1,80.6%
9,CCOC(=O)c1cc(C(=O)c2ccc(Cl)cc2)n2ccc(-c3cc[n+](CC(=O)c4ccc(OC)cc4)cc3)cc12,24.9%
10,Cc1ccc(-c2c3c(N)nc(-c4ccncc4)nc3nc3c2c(C)nn3-c2ccccc2)cc1,97%
11,CN1C(=O)N(C)C2C1NN=c1s/c(=C\c3ccccc3F)c(=O)n12 (stereo not given),-46.5% (active)
12,Cc1cc(CSc2ccccc2C(=O)N2CC=C(c3ccccc3)CC2)on1,87.7%
13,COc1cc2c(c(OC)c1OC)-c1ccc(N=NC(N)=S)c(=O)cc1[C@@H](NC(C)=O)CC2,-17.7% (active)
14,COCCn1cc(-c2nc(-c3cn(CCOC)c4ncccc34)cs2)c2cc(F)ccc21,97.8%
15,COc1cc2nc(Cl)nc(Nc3cccc(C(=O)/C=C/c4ccc(Cl)cc4)c3)c2cc1OC,51.7%
16,O=C(N=c1n(-c2ccccc2)nc2n1CCN2C1=NCCN1C(=O)c1ccc(Cl)cc1)c1ccc(Cl)cc1,51.2%
17,CN1C(=O)N(C)C2C1NN=c1s/c(=C\c3ccsc3)c(=O)n12 (stereo not given),5.85% (active)
18,ClC1=C(Br)C(Br)(Br)C(=C(Br)Br)C1(Br)Br,29.8%
19,CN(C)CCCNC(=O)c1cncnc1Nc1ccc(OCc2cccc(F)c2)c(Cl)c1,-60.7% (active)
20,CCOC(=O)c1c[nH]n2c(=S)ncnc12,91.2%
